Drawing on PubChem BioAssay AID743291 (Broad Institute, 2014), this text covers outcome for 18 molecules.

Results with a measured potency or affinity are listed apart. Activity calls are given as the source filed them.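 Rule for the calls: active = signal drop with fitted half-maximal dose at most twice the top valid dose, active in every repeat; inconclusive = repeats disagree, or flat partial inhibition, or poor fit; inactive = inactive in every repeat, including opposite effects.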

For this test, the target named is Caspase-3 (Homo sapiens) (UniProt P42574). In words: caspase-3 enzyme inhibitors, selectivity check, dose response, selectivity assay for caspase-6 allosteric inhibitor project, biochemical, fluorescence, cherry-picked samples (AID 743291). Conditions: Recombinant caspase-3, Z-DEVD-R110 cleavage fluorescence; series mostly up to 35 µM.
Sequence of Caspase-3 (Homo sapiens) (P42574 whole entry, looked up): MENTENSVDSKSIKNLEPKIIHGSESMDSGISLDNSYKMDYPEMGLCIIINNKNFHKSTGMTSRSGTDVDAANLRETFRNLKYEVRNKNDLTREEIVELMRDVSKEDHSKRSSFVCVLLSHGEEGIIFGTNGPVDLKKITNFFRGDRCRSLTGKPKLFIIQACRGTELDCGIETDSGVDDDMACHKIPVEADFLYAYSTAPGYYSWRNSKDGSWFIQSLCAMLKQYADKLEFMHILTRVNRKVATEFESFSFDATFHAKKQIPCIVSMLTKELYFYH
In the case of `Oc1cc(NCCc2cccnc2)cc2cccnc12`, the outcome was inactive.

On to `O=C(O)CC(CCc1ccccc1)OC1OC(CO)C(O)C(O)C1O` (stereo not drawn), for which the outcome was inactive.

`O=C(O)C1CCCCC1C(=O)Nc1cccc(Br)c1` (stereo not drawn): the result was inactive. For `Cc1cc(C=O)c(C)n1-c1cc(C(=O)O)cc(C(=O)O)c1`, the result was inactive. The value for `COc1cc(NCCCCC(C)N)c2nccc(C)c2c1` (stereo not drawn) was “inactive”; that for `Oc1cc2c(cc1O)[C@H]1c3ccc(O)c(O)c3OC[C@@]1(O)C2` was “inactive”. The same measure for `O=C1CN(C(=O)COC(=O)c2ccc([N+](=O)[O-])s2)c2ccccc2N1`: “inactive”; for `Nc1cc2nn(-c3ccccc3)nc2cc1Cl`: “inactive”. The same measure for `Cc1oc2c(cc(NS(=O)(=O)c3ccc(C(C)C)cc3)c3ccccc32)c1C(=O)O`: “inactive”; for `O=C(O)/C(=C\c1ccc(Cl)c([N+](=O)[O-])c1)c1ccc(S(=O)(=O)N2CCCC2)s1`: “inactive”; for `O=c1ccc2c(-c3ccccc3S(=O)(=O)O)c3ccc(O)c(O)c3oc-2c1O`: “inactive”. As for `Cc1ccc(S(=O)(=O)Nc2csc(C)c2C(=O)O)cc1`, the result was inactive. On to `COCCN(C(=O)COC(=O)c1cc2c(s1)CCC2)c1c(N)n(Cc2ccccc2)c(=O)[nH]c1=O`, for which the outcome was inactive.

`COCCn1c2nc(=O)n(-c3ccccc3)c(=O)c-2nc2ccccc21`: the outcome was inactive. Take `CCOc1c(O)ccc(/C=C2\SC(=S)NC2=O)c1[N+](=O)[O-]`: the outcome was inactive. The value for `O=c1cc2c(=O)oc3cc(O)c(O)oc3c2c(O)c1O` was “inactive”; that for `CCCSC1=N/C(=C\c2ccc([N+](=O)[O-])o2)C(=O)S1` was “inactive”; that for `COc1ccc(S(=O)(=O)Nc2cc(Sc3ncn[nH]3)c(O)c3ccccc23)cc1` was “inactive”.
